Out of some 69,000 compounds screened, about 8,600 (12%) showed an effect of 50% or more. Shown is part of a subset that was picked to be rich in strong results.

The experiment relates to Plasmodium berghei. The experiment can be described thus: Screen against P. berghei liver stage (PbLuc), transformed with Luciferase, at 10uM. Type of experiment: functional, HepG2. Conditions: tested at 10 uM.
For `CSCC(=O)N1CCCC(CO)(CC2CC2)C1` (centres undefined), the INHIBITION was 41.2%. For the molecule `CN(Cc1n[nH]c2c1CCC2)C(=O)CCc1cc2n(n1)CCNC2`, the INHIBITION was 46.3%. The value for `Cc1ccccc1C(=O)N1CCC2(CCC(C(=O)NCC3CC3)O2)CC1` (centres undefined) was -3.58%. The value for `CCCC(C)C(=O)N1CCC(n2cccc2C(=O)OC)CC1` (centres undefined) was 12.2%; that for `CCN(CC)S(=O)(=O)N(C)Cc1ccc2c(c1)OCCO2` was -85%. Then `CC(c1cccc(S(N)(=O)=O)c1)N(C)CCCOc1ccccc1` (centres undefined), with 23.4%; and `N#Cc1ccc(OC[C@]23COC[C@H]2CN(c2ncccn2)C3)nc1`, with -7.29%; and `Cc1n[nH]c(C2CN(CCc3cccs3)CCO2)n1` (centres undefined), with 35.3%. In the case of `Cn1ccnc1CN1CCCN(C(=O)c2ccc(O)nc2)CC1`, the INHIBITION is on record as -24.3%. The value for `O=C(NC1CCC1)[C@@H]1CCO[C@@H]2CCN(CCc3ccccc3)C[C@H]21` was 53.5%. The value for `Cc1c(C(C)NC2CCOCC2)cnn1-c1ccc(F)cc1F` (centres undefined) was 22.3%; that for `O=C(Nc1cccnc1)[C@H]1C[C@H]2CN(S(=O)(=O)C3CC3)C[C@@H]1O2` was 48.6%; that for `CCN(CC)c1nc(Nc2cccc(C(=O)O)c2)nc2ccccc12` was 5.18%.

On to `COc1ccccc1CC(=O)NC1CCCc2cn[nH]c21` (centres undefined), for which the INHIBITION came to 8.31%.

As to `COc1cccc(CN2CC(O)CN(C(=O)C(C)(C)C)CC2=O)c1OC` (centres undefined), the INHIBITION is 58.5%.

Regarding `O=C(NCC1(N2CCOCC2)CCSC1)Nc1ccncc1` (centres undefined), the INHIBITION is 18.6%. Then `CCN1CCC(CC(=O)NCCc2nc(O)cc(O)n2)CC1`, with -16.3%; and `CN(C)CCN1CC(C(=O)N(C)Cc2cc3cc(F)ccc3[nH]2)CC1=O` (centres undefined), with 52.2%; and `O=C(CCN1CCC(c2cc3ccccc3[nH]2)CC1)N1CCOCC1`, with 39.7%. Then `CCC(Oc1ccccc1)c1nn2c(CN(CC)CC)nnc2s1` (centres undefined), with -31.7%. Then `Cc1nn(C)c2cnn(Cc3ccc(C(=O)N4CCN(C)CC4)o3)c12`, with 65.6%; and `CC(C)(C)n1ncc2c(=O)n(CC(=O)NCc3ccco3)cnc21`, with -28.5%.

Take `CC(C)c1cnc(CN(C)C2CCN(CCn3cc(C#N)cn3)C2)o1` (centres undefined): the INHIBITION is reported as -6.44%. Then `NC(=O)C1(CCCc2ccccn2)CCCN(CCO)C1` (centres undefined), with 30.8%; and `Cc1ccc(CN2CCOC3(COCCN(Cc4ccncc4)C3)C2)o1` (centres undefined), with 14%. Then `CCn1ncc2c1CCCC2NCc1ccc2c(c1)CCO2` (centres undefined), with 5.03%. The value for `CC(C)C(=O)N1CCC2(CC1)NC(=O)c1ccccc12` was 39.3%; that for `CC(C)CN1CCC(NC(=O)c2ccc(Cl)cc2Cl)CC1` was 90.2%; that for `c1cncc(-c2nnc(C3(c4ccc5c(c4)OCO5)CCOCC3)o2)c1` was 72.2%.

Turning to `O=C(CCc1cc2n(n1)CCCNC2)N1CCSCC1`, the INHIBITION is given as -24.7%. For the molecule `Cc1ccc(OCCCNC(=O)NC(C)c2nncn2C)cc1` (centres undefined), the INHIBITION is 38.7%.

With `CC(C)c1nccn1Cc1cc(C(=O)NCC(C)n2ccnc2)n[nH]1` (centres undefined), the INHIBITION turned out to be 26%.

As to `CC(=O)N1CCc2nc(N(C)C)nc(NCCc3ccccc3)c2CC1`, the INHIBITION was found to be 79.7%.

In the case of `Cc1nn(C)c(C)c1OCC(=O)NCC(O)c1ccccc1F` (centres undefined), the INHIBITION was 57.5%. Then `CS(=O)(=O)C1CCN(S(=O)(=O)c2ccc(F)c(F)c2)C1` (centres undefined), with 21.2%; and `Cc1ccc(CNC2CCc3nc(C(C)C)nn3C2)o1` (centres undefined), with -17.7%; and `CCN(Cc1ccccc1)C1CCN(c2cc(C)nn2C)C1=O` (centres undefined), with 57.2%.

For `Cc1ccc(N2CCN(Cc3ccccc3)C3(CCNCC3)C2=O)cn1`, the INHIBITION worked out at 8.31%. Regarding `O=C(N1CCCO1)[C@@]12CCO[C@@H]1CCN(Cc1ccc(F)cc1)C2`, the INHIBITION is reported as -47.8%. On to `O=C1NC2(CCN(Cc3cccnc3)CC2)CC1c1ccncc1` (centres undefined), for which the INHIBITION is recorded as 49.5%. The value for `O=C(c1cc(C2CC2)on1)N1CCC(Oc2ncccc2Br)CC1` was 44.2%. Then `CS(=O)(=O)CC(=O)N1C[C@H]2CCC[C@@]2(COCc2ccncc2)C1`, with 31.2%; and `Cc1nnc(C(C)NCC2(c3ccc(Cl)cc3)CCOCC2)o1` (centres undefined), with 11.8%; and `CCOCc1nc2c(c(NC(CC)c3ccncc3)n1)CCNCC2` (centres undefined), with 37.7%. Then `CN1CCCC(C(=O)N2CCC(Oc3ccc(C#N)cn3)CC2)C1` (centres undefined), with 74.4%. Take `CCCc1nc(CN(CC)C(=O)c2ccc3c(c2)nnn3C)no1`: the INHIBITION worked out at 52.8%. The value for `Cc1ccc(C(=O)N2CCC3(CC2)CC(c2cnn(C)c2)CO3)cn1` (centres undefined) was 39.2%; that for `CCC(=O)N1C[C@@H](C(=O)NC)[C@H](c2ccnc(N3CCCC3)n2)C1` was 1.93%; that for `CC(C)(C)c1ccc(OCC(N)=O)c(CN2C[C@H]3CC(O)C[C@H]3C2)c1` (some centres undefined) was 25.8%. Then `CCOCCCNC(=O)C(NC(=O)Cc1cccs1)c1ccccc1` (centres undefined), with 34.2%; and `Cc1cccc(OC2CCN(c3nccnc3C#N)CC2)n1`, with 11.4%. The value for `CCn1cc(CN2CCC(CNC(C)=O)CC2)cc1C#N` was 24.2%.

For `CC(=O)c1ccc(N2CCC3(CCC(=O)N(CCCO)C3)CC2)nc1`, the INHIBITION is on record as 30.9%.

As to `NC(=O)c1cncc(N2CCN(Cc3ccc(F)cc3Cl)CC2)n1`, the INHIBITION is 69.3%.

Take `Cc1nnc(CN(C)S(=O)(=O)c2ccc(Br)cc2Cl)n1C`: the INHIBITION was 33.1%.

With `COc1ccc(N2CCC(NS(=O)(=O)N(C)C(C)C)CC2)cc1`, the INHIBITION was 34.1%. Then `CCS(=O)(=O)N1CCC2(CC(=O)N(c3ccccc3C)C2)C1` (centres undefined), with -25.8%; and `CN(C)C(=O)c1ccc(C2CCCN2C(=O)CCC2=NNC(=O)CC2)s1` (centres undefined), with 56.7%.

For `COc1ccc(F)cc1CSCC(=O)N(C)CCC#N`, the INHIBITION is 13.6%.

For the molecule `Cc1cnn(CC2CCCN2CCCS(=O)(=O)N(C)C)c1` (centres undefined), the INHIBITION was 2.97%. Then `CC(C)N(CC(=O)Nc1ccc(Br)cc1Cl)Cc1cccnc1`, with 73.2%.

Turning to `CCn1cc(S(=O)(=O)N2CCC(C)CC2)c(C)n1`, the INHIBITION is on record as 4.35%.

`OC1(CN2CCCC2)CCCN(c2ncnc3[nH]cnc23)C1` (centres undefined): the INHIBITION was determined as 13.9%. The value for `O=C(c1cccnc1)N1CCSCC1` was 35.7%; that for `CCN(CC)C(=O)NC(C)c1ccc(Oc2cccnc2)c(F)c1` (centres undefined) was 36.3%; that for `Cc1ccc(N2CCCN(CC3CC3)C(C(C)C)C2)nn1` (centres undefined) was 23%.

In the case of `Cn1nccc1-c1ncc2c(c1C(=O)O)CCN(Cc1ccccc1)C2`, the INHIBITION came to 58.7%. Then `CCc1nccn1C1CCCN(C(=O)c2ccc(-n3ccnc3)cc2)C1` (centres undefined), with 33.3%; and `Cc1cc(CCC(N)=O)cc(C2CCCN2Cc2ccnn2C)n1` (centres undefined), with -2.11%.

Source of the values: ChEMBL document CHEMBL4513216, “Probing the Open Global Health Chemical Diversity Library for Multistage-Active Starting Points for Next-Generation Antimalarials” (ACS Infect Dis, 2020).
